Sampled rows, rich in hits. Any-hit rate of the full collection: about 0.98%.
RTF Ca sens act: cardiac RTF calcium sensitivity activators, primary screen, biochemical, IANBD-TnC fluorescence, EC20 calcium; actives 0.24% (n = 340,000); activation, % at 7.2 µM; Troponin I, cardiac muscle (Homo sapiens) + Troponin T, cardiac muscle (Homo sapiens) + …; IANBD-labeled TnC RTF fluorescence at EC20 calcium; 0% EC20 calcium, 100% full calcium;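 active = activation above the mean over all tested compounds plus 3 SD, cut at about 30% in these data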;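 also: rise in fluorescence read as greater calcium sensitivity of cardiac thin filaments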
EBV gp42 inh: Epstein-Barr virus gp42 inhibitors, primary screen, biochemical, uHTS, fluorescence polarization; Fluorescence polarization binding assay, mP read-out; inhibition, % (tested at 21.74 µM); actives 0.42% (n = 220,000); AID 1085, 2008; in the data active = inhibition above about 50%
eLon inh: inhibitors of E. coli Lon protease, primary screen, biochemical, fluorescence polarization; P0A9M0; purified E. coli Lon protease; inhibition, % at 7.94 µM; actives 0.42% (n = 360,000); AID 602123, 2011; in the data active = inhibition above about 13%, passing the limit was not always enough;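 also: 0% = enzyme with probe and DMSO and 100% = no enzyme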
Target sequence (P0A9M0 whole entry, looked up): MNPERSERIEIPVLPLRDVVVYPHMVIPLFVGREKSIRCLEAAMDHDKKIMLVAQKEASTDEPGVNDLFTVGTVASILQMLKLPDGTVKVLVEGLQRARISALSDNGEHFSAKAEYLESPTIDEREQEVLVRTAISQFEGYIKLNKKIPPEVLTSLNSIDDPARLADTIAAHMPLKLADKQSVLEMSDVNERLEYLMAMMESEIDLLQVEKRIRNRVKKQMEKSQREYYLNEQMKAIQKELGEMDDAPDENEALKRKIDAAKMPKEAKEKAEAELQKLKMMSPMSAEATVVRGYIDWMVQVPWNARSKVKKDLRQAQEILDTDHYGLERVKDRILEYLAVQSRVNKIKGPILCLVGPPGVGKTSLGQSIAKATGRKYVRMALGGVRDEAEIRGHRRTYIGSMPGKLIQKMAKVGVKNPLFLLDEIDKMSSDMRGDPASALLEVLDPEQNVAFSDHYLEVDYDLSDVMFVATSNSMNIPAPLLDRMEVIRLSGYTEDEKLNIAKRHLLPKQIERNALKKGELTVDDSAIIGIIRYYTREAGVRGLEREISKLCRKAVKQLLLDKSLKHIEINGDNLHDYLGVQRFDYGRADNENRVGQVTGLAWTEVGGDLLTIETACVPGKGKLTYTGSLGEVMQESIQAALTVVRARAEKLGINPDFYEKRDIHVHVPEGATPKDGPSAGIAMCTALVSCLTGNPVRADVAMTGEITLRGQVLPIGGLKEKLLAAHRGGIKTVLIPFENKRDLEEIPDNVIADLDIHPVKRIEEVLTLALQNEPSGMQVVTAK
C-LANA FP: inhibitors of KSHV C-LANA binding to DNA, primary screen, biochemical, fluorescence polarization, FAM-LBS DNA, MBP-C-LANA, single point | Kaposi's sarcoma herpesvirus LANA C-terminal domain (residues 932-1162) DNA binding | actives 0.078% (n = 340,000) | AID 504423, 2011 | inhibition, % at 9 µM;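 active = highest replicate inhibition at or above 60% at 9 µM, even if other replicates fall short; inactive = all replicates below 60% inhibition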;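 also: 0% = neutral control wells and 100% = 4 µM acridine orange control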
RTF Ca sens inh: cardiac RTF calcium sensitivity inhibitors, primary screen, biochemical, IANBD-TnC fluorescence, EC70 calcium; Troponin I, cardiac muscle (Homo sapiens) + Troponin T, cardiac muscle (Homo sapiens) + …; IANBD-labeled cardiac RTF, Ca2+ fluorescence; inhibition, % at 7.15 µM; actives 0.12% (n = 340,000);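 active = inhibition above the mean inhibition of all tested compounds plus 3 SD, cut at about 17% in these data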;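 also: assay run at fixed EC70 calcium of 1.6 mM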
Keap1-Nrf2 PPI: Keap1-Nrf2 protein-protein interaction inhibitors, primary screen, biochemical, fluorescence polarization, single point; Kelch-like ECH-associated protein 1 (Homo sapiens), Q14145; Keap1 Kelch-Nrf2 peptide fluorescence polarization, 1536-well; inhibition, % at 9.4 µM; actives 0.15% (n = 340,000); AID 504523, 2011; in the data active = inhibition above about 12%;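 also: human Keap1 Kelch domain with fluorescein labeled Nrf2 9mer peptide probe; 0% = neutral control wells and 100% = peptide positive control; higher means more block of Keap1 binding to Nrf2 peptide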
E coli Lon conf: E. coli Lon protease inhibitor retest, confirmation, biochemical, fluorescence polarization. shares compounds with eLon inh. purified E. coli Lon. inhibition, % at 7.94 µM. actives 31% (n = 1,400). AID 602230, 2012; in the data active = inhibition above about 16%;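 also: 0% = enzyme with probe and DMSO and 100% = no enzyme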
* marks the source's active call; other numbers are inactive results; · = not tested or not shown; + = active, no number.

SMILES	RTF Ca sens act	EBV gp42 inh	eLon inh	C-LANA FP	RTF Ca sens inh	Keap1-Nrf2 PPI	E coli Lon conf
CC(=O)c1cccc(NC(=O)C(C)OC(=O)C2=NNC(=O)CC2)c1 (configuration not stated)	-1	·	-1	0	-5	-3	·
Cc1nc2cc3c(=O)n(C)cnc3cc2n1Cc1ccccc1	·	·	0	·	·	·	·
CCOC(=O)C1Nc2ccccc2C2c3ccccc3CC12 (configuration not stated)	5	·	30*	-2	-7	4	29*
COc1cccc(OC)c1C(=O)NNC(=O)c1cccc(COc2ccc3c(c2)CCC3)c1	12	23	15*	1	-4	-1	-1
CCN(C(=O)COC(=O)CSc1ccccc1)c1c(N)n(Cc2ccccc2)c(=O)[nH]c1=O	7	·	-3	·	3	·	·
Cc1ccc(S(=O)(=O)N2CCOC23CCN(S(=O)(=O)c2c(C)cc(C)cc2C)CC3)cc1	8	·	12	1	-10	-4	·
C[C@@H]1CN([C@H](C)CO)C(=O)CCCn2nncc2CO[C@@H]1CN(C)S(=O)(=O)c1cccs1	·	·	-2	·	·	·	·
Cc1cccc(OCC(O)CN2C(C)(C)CC(O)CC2(C)C)c1 (configuration not stated)	5	-9	14*	0	7	-2	-2
c1cc(CNc2ccc3c(c2)OCO3)ccn1	6	28	27*	17	-27	8	34*
C=CCn1c(SCC(=O)Nc2cc(C)on2)nc2ccccc21	·	·	-4	·	·	·	·
CC1(C)CC(=O)C(C=Nc2ccc(C(=O)c3ccccc3)cc2N=CC2=C(O)CC(C)(C)CC2=O)=C(O)C1	44*	2	13*	1	-82	-7	-20
CN1C=CC2=C(C#N)C(N)C(C#N)(C#N)C(c3ccccc3)C2C1 (configuration not stated)	40*	63*	17*	41	-36	10	-31
Cc1cc(C(=O)COc2cccc3cccnc23)c(C)n1C	53*	11	71*	38	-134	24*	2
O=C(Nc1ccc(F)cc1F)Nc1ccc(F)cc1F	1	0	-2	-1	-4	-1	·
COc1ccc(-c2nnc(SCC(=O)N3CCOCC3)o2)cc1OC	7	-9	14*	1	2	0	2
COc1ccccc1CNC(=O)COC(=O)c1ccc2c(=O)n3c(nc2c1)CCCCC3	-3	·	1	-1	-8	-4	·
Cc1ccc2c(c1)N(C(=O)CCC(=O)NCc1ccccn1)CC(C)O2 (configuration not stated)	5	·	-3	-2	-2	3	·
CCc1ccccc1NC(=O)CCS(=O)(=O)c1ccc(Br)cc1	-5	·	0	2	-5	3	·
O=C(/C=C/c1ccc(Cl)cc1)NC(=S)Nc1ccccc1C(=O)O	0	-3	17*	-2	-8	-3	-7
CCn1ccnc1CNCc1cn(-c2cc(C)ccc2C)nc1-c1ccccc1	-1	2	3	0	0	-6	·
O=C(COC(=O)c1ccc(CN2CCCC2=O)cc1)Nc1ccc(F)cc1	-2	·	-6	-1	11	-5	·
N#CCC(=O)N/N=C/c1ccc(OC2CSC2)cc1	0	-14	25*	-1	-7	1	-39
Cn1cnc2c(cnn2C)c1=O	-10	·	-16	0	3	1	·
Nc1c(C(=O)N/N=C/c2cccnc2)oc2nc(-c3ccco3)cc(-c3ccco3)c12	·	19	56*	·	·	·	-152
CCCCCCC(NC(=O)c1ccc(C)cc1)C(=O)O (configuration not stated)	2	·	-7	0	-2	0	·
SMILES	RTF Ca sens act	EBV gp42 inh	eLon inh	C-LANA FP	RTF Ca sens inh	Keap1-Nrf2 PPI	E coli Lon conf
Cc1cccc(Cl)c1NC(=O)N1CCCN(c2ncccc2[N+](=O)[O-])CC1	-4	9	25*	1	-9	-6	-8
COc1ccc(C(=O)N=C2SC3CS(=O)(=O)CC3N2Cc2ccccc2)cc1OC (configuration not stated)	0	·	16*	-1	-7	0	-1
CC(Sc1nnc(N)s1)C(=O)Nc1ccc2c(c1)OCO2 (configuration not stated)	3	·	9	1	1	6	·
C=CCn1c(Sc2nc(C)cs2)nc2c1c(=O)[nH]c(=O)n2C	-4	6	22*	0	-5	-2	3
O=C(CN1Cc2ccccc2C1=O)Nc1ccc2c(c1)OCCO2	2	·	-1	0	-4	1	·
CC(OC(=O)c1ccc(CN2CCCC2=O)cc1)C(=O)Nc1ccc(Cl)cc1 (configuration not stated)	-2	·	24*	0	-2	-2	60*
c1cc2c3c(cccc3c1)C(N1CCCCC1)=N2	-4	27	27*	3	-8	3	52*
COc1ccc(OC)c(NC(=O)CSc2nncc3ccc(OC)c(OC)c23)c1	-2	-1	50*	3	-7	0	1
CCCOc1ccc(/C=C/C(=O)Nc2ccc([N+](=O)[O-])cc2)cc1	8	1	19*	2	2	-2	-102
COc1ccc(-c2ccc(C(=O)N3CCOCC3)c3occc23)c(C)c1	·	·	23*	·	·	·	0
CCCCC1=CC2=C(c3ccco3)C(=O)C(C)(OC(=O)c3ccc(OC)cc3)C(=O)C2=CN1CCOC (configuration not stated)	3	13	48*	2	-8	-1	12
O=C1NC(=O)C2(N1)C(=O)c1cccc3cccc2c13 (configuration not stated)	·	·	+	·	·	·	+
O=C(O)c1cnn(-c2nc(-c3ccc(Br)cc3)cs2)c1C(F)(F)F	1	·	-1	1	-9	-3	·
O=C(N/N=C/c1cc2c3c(c1O)CCCN3CCC2)c1ccccc1O	8	24	67*	4	2	-6	104*
O=C(c1[nH]ncc1-c1cccc(Br)c1)C1CO1 (configuration not stated)	9	-13	1	0	-12	-2	·
CNc1c(N)n(Cc2ccccc2)c(=O)[nH]c1=O	7	50*	33*	28	-15	8	24*
NC(=O)c1c(NC(=O)CSc2nnc(Cc3ccccc3)n2Cc2ccco2)sc2c1CCC2	6	2	22*	0	-5	2	-6

Source: PubChem (several laboratories)
